# An excerpt weighted towards active compounds, which were near 9% of everything screened.
# KinaseGlo FLuc: Counterscreen for Luciferase (Kinase-Glo TM) Inhibition. Luciferin 4-monooxygenase (Photuris pensylvanica), Q27757. Potency, µM (series often up to 38.3 µM), most hits filed as inhibitors. 0.28% of 200,000 active. Kinase-Glo luciferase, ATP luminescence, 8 min; active = well fitted curve in the direction sought with a large enough effect; inconclusive = small, poorly fitted or top-dose-only effect, or another doubt; inactive = no such curve, though single readings can be large; an effect the other way counts as inactive or inconclusive; also: nearly all actives have a fitted effect of over 60% in size
#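 Light output from Kinase-Glo luciferase with luciferin and 10 uM ATP in 50 mM imidazole pH 7.2, KCl, MgCl2, Tween 20, BSA; compound pin-delivered, 8-min ambient incubation, then luminescence read.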
# IMPase Li cell: qHTS Assay for Identifying the Cell-Membrane Permeable IMPase Inhibitors: Potentiation with Lithium; CHO-M1 cells, IP1 TR-FRET (IP-One), carbachol + lithium; 0.35% of 210,000 active; Potency, µM (series often up to 59.4 µM), usual class: inhibitors; active = well fitted curve in the direction sought with a large enough effect; inconclusive = small, poorly fitted or top-dose-only effect, or another doubt; inactive = no such curve, though single readings can be large; an effect the other way counts as inactive or inconclusive;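 also: IP1 builds up when IMPase is blocked and the TR-FRET signal falls; nearly all actives have a fitted effect of over 50% in size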
#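 Lithium-sensitised IP1 accumulation assay; M1-expressing CHO cells treated 30 min at 37C with compound. Competitive antibody detection by time-resolved FRET followed a 10 min room-temperature lysis step.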
# ALDH1A1 block: qHTS Assay for Inhibitors of Aldehyde Dehydrogenase 1 (ALDH1A1); Aldehyde dehydrogenase 1A1 (Homo sapiens), P00352; Purified ALDH1A1, NADH fluorescence, propionaldehyde substrate; Potency, µM (highest dose often 75.3 µM), actives largely listed as inhibitors; 7.3% of 220,000 active; AID 1030, 2008
# HPGD inh: qHTS Assay for Inhibitors of HPGD (15-Hydroxyprostaglandin Dehydrogenase) | AID 894, 2007 | 4.3% of 150,000 active | purified HPGD, NADH fluorescence kinetic, PGE2 substrate | Potency, µM, usual class: inhibitors | 15-hydroxyprostaglandin dehydrogenase [NAD(+)] (Homo sapiens), P15428
# Target sequence (P15428 whole entry, looked up): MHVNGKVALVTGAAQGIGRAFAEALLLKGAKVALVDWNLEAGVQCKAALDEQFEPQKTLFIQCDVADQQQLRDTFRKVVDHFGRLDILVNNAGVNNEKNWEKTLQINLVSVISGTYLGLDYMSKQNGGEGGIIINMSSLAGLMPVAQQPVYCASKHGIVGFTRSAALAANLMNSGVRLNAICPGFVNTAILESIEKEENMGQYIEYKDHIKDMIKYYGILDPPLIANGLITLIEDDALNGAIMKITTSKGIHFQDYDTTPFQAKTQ
#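 20 nM HPGD preincubated 15 min at room temperature with compound in 50 mM Tris-HCl pH 8, 0.01% Tween 20. Started with 1 mM NAD+ and 30 uM prostaglandin E2; NADH fluorescence (360/450 nm) read 5 times over 30-s intervals, last minus first.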
# LMNA splice mod: qHTS Assay for Modulators of Lamin A Splicing. HeLa LMNA splicing GFP/RFP minigene ratio, 48 h. Potency, µM (highest dose often 46.1 µM), usual class: inhibitors. 0.01% of 200,000 active. AID 1487, 2009; active = well fitted inhibition curve with a large enough effect in the signal ratio, with a control signal flat, not every such curve was filed as active; inconclusive = small, poorly fitted or top-dose-only effect, or effect the other way, or a change in a side signal; the % refers to the signal ratio
#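 Read-out is the ratio of GFP to DsRed2 object intensity, acquired by 488 nm laser-scanning cytometry on HeLa lamin A-EGFP minigene reporter cells. Compound incubation 48 hrs at 37 °C in Opti-MEM with 2% FBS; DMSO 0.5% final.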
# Hits are given with their value; – = inactive; ? = inconclusive; · = no result shown; [ ] = remark or other dose. Unless noted, calls follow the shape of the dose curve; as a rule, active = well fitted inhibition curve with a large enough effect (not every such curve was filed as active); inconclusive = small, poorly fitted or top-dose-only effect, or another doubt; inactive = no such curve, though single readings can be large or run the other way.
SMILES,KinaseGlo FLuc,IMPase Li cell,ALDH1A1 block,HPGD inh,LMNA splice mod
Cc1cc(C)n(-c2nc(SCCN(C)C)c3c4c(sc3n2)COC(C)(C)C4)n1,–,–,?,–,–
CCCCCCn1c(SCC(=O)OC)nc2c1c(=O)[nH]c(=O)n2C,–,–,3.55µM,7.94µM,–
Cc1ccc(-n2nc3c([n+]2[O-])CCc2nonc2-3)cc1,–,–,?,·,·
CCCCCC1C(=O)C[C@@H]2CCN3C(=O)CCC[C@H]1[C@H]23 (stereo partly drawn),–,–,?,–,·
CCOC(=O)c1sc(=S)n(C)c1NC(=O)c1ccccc1C,–,–,10µM,10µM,–
COc1ccc(-c2noc(-c3cccc(Cl)c3)n2)cc1OC,–,–,–,–,–
COCC(=O)c1[nH]c2ccccc2c1C,–,–,7.9µM,–,–
CC(=O)Nc1ccc(SCC(=O)Nc2cc(C)on2)cc1,–,–,22µM,·,?
CC(C)C(=O)Nc1cc(C(F)(F)F)ccc1-n1ccnc1,·,–,–,·,·
O=C(CC1Sc2ccccc2NC1=O)Nc1cccc(-c2nnc3n2CCCCC3)c1 (stereo not drawn),–,–,–,32µM,–
O=C(c1cnc(-c2ccc(Cl)cc2)s1)c1ccc(Cl)cc1Cl,–,–,–,35.5µM,–
O=C1CCC/C1=C/Nc1ccc2c(c1)OCO2,–,–,?,–,–
CC1Cc2ccccc2N1C(=O)CN1C(=O)COc2ccccc21 (stereo not drawn),–,–,–,–,–
CC(=O)c1ccc(S(=O)(=O)N2CCn3cccc3C2c2ccc(C)cc2)cc1 (stereo not drawn),·,·,·,·,–
S=c1[nH]nc(-c2ccco2)n1/N=C/C=C/c1ccco1,–,–,–,14µM,–
CC(Nc1nc(-c2ccc3c(c2)NC(=O)CO3)cs1)c1ccccc1 (stereo not drawn),–,–,6.31µM,·,?
Cc1c(Cl)ccc2c1NC(=O)C21NC(CCC(N)=O)[C@H]2C(=O)N(c3ccc(Cl)cc3)C(=O)[C@H]21 (stereo partly drawn),–,–,8.91µM,–,–
O=C(Cc1cccc2ccccc12)Nc1nnc(-c2cccc([N+](=O)[O-])c2)s1,–,–,–,–,–
CCOc1ccc(S(=O)(=O)Nc2ccccc2C(=O)Nc2ccccc2N2CCOCC2)cc1,–,–,28.2µM,–,–
CCN(CCO)c1ccc(NC(=S)Nc2cccc(S(=O)(=O)N(C)C)c2)cc1,–,–,25µM,·,·
CN(Cc1cccc2cnccc12)C(=O)CCc1nnc(CCc2ccccc2)o1,–,–,28.2µM,·,–
Cn1nnnc1SCCCNCc1ccccc1OCc1ccccc1Cl,·,·,·,·,–
O=S(=O)(Cc1noc(-c2ccc(Cl)cc2)n1)Cc1ccco1,·,·,–,·,?
O=C(CSc1ccc(Cl)cc1)Nc1nnc(-c2cccc([N+](=O)[O-])c2)s1,–,–,2.5µM,–,–
CCNC(=O)/C(C#N)=C/c1c(N2CCOCC2)nc2ccccn2c1=O,–,–,?,?,–
SMILES,KinaseGlo FLuc,IMPase Li cell,ALDH1A1 block,HPGD inh,LMNA splice mod
O=C(NCC1CCCO1)/C(=C/c1ccccc1)NC(=O)c1ccccc1 (stereo not drawn),–,–,?,·,·
O=C(COC(=O)c1cnc(Cl)c(Cl)c1)NCc1cccs1,–,–,20µM,·,–
O=C(c1ccc2ccccc2c1)C1CCCN(C(=O)c2noc3c2CCCC3)C1 (stereo not drawn),–,–,14.1µM,·,·
CC[C@@H]1CC(=O)N(SC[C@H](N)C(=O)O)C1=O,–[7.66 µM],–,–[13.5 µM],–,·
CCNC(=O)CSc1ncnc2sccc12,–,–,–,–,–
O=S(=O)(Nc1ccc(Cl)cc1)c1ccc(N2CCOCC2)c(NC(=S)NC2CC2)c1,–,–,8.91µM,·,–
CCCNC(=O)CNC(=S)N(Cc1ccccc1F)C1CCCCC1,–,–,10µM,·,–
COc1cc(/C=C2\SC(=O)N(c3ccccc3Cl)C2=O)cc([N+](=O)[O-])c1O,–,–,0.16µM,·,·
O=C(c1ccccc1)c1ccc(-c2ccc(O)cc2)cc1,·,·,–,·,?
COc1cc2c(C(=O)N3CCN(Cc4ccc5c(c4)OCO5)CC3)cn(C)c(=O)c2cc1OC,–,–,2.5µM,–,–
COc1cc(C=O)ccc1OS(=O)(=O)c1ccc(NC(C)=O)cc1,–,–,?,–,–
O=S(=O)(Nc1cccc(S(=O)(=O)N2CCCCCC2)c1)c1ccccc1,–,–,2µM,·,·

# Bioassay records: PubChem, National Center for Advancing Translational Sciences (NCATS)
